Experimental findings from PubChem BioAssay are described below.

Molecules are shown by their SMILES. Activity calls are given as the source filed them. Cut-off read from the data, not from the text of the source: active = inhibition above about 31%; inactive = the rest.

As a reminder, the viability is the share of living cells, or the viability signal relative to a control. By inhibition is commonly meant the change of the read-out against control, counted positive when it falls.

One test in a line: MRP1 drug-resistance reversers in H69AR cells – cell-based, doxorubicin co-treatment, pilot screen (AID 601). As to conditions: H69AR cells, CellTiter-Glo, 72 h; compound alone cytotoxicity; at 10 µM.
Regarding `CCOC(=O)c1nnc2cc(-c3ccc(Br)cc3)nn2c1C`, the viability stood at 49.7%.
Same read-out and setting: under `COc1cccc(C(=O)Nc2c(C(N)=O)oc3ccccc23)c1` stands 48.7%; under `CCn1c(CNc2ccc(OC)cc2)nnc1SCC(=O)c1ccc(OC)cc1`, 50.8%; under `COc1ccc(Br)cc1C1N2CC3(C)CN1CC(C)(C2)C3=O` (stereo not drawn), 54.3%.
Still for that read-out and setting: under `CCOC(=O)c1sc(NC(=O)CSc2n[nH]c(-c3ccccc3)n2)c(C#N)c1C` stands 41.3%.
On the same count and under the same terms, the figure for `CCOC(=O)N1CCN(CCC(=O)c2ccc(Cl)cc2)CC1` is 12.8%.
Turning to `CCOC(=O)c1c(C)oc2c1c(C(c1ccncc1)N1CCOCC1)c(O)c1ccccc12` (stereo not drawn), the viability was 1.11%.
Same read-out and setting: the figure for `Cc1c(NC(=O)c2ccc(=O)oc2)c(=O)n(-c2ccccc2)n1C` is 48.5%.
The same measure, in the same setting: the figure for `CCOc1ccccc1-n1nnnc1SCC(=O)Nc1cc2oc3ccccc3c2cc1OC` is 43.6%; for `CC1=C(C(=O)OC2CCCCC2)C(c2ccc(C)o2)C2=C(CC(C)(C)CC2=O)N1` (stereo not drawn) it is 50.5%.
On the same count and under the same terms, under `Cc1nc2ccccc2c(=O)n1NC(=O)c1c(O)c2c(n(CC(C)C)c1=O)CCCC2` stands 49.1%.
Turning to `COc1ccc(C2=NOC(C(=O)Nc3cc(Br)ccc3O)C2)cc1OC` (stereo not drawn), the viability was found to be 60.1%.
For the molecule `Cc1ccc(NC(=O)c2oc3ccc(S(=O)(=O)N4CCOCC4)cc3c2C)cc1C`, the viability stood at 43.4%.
Still for that read-out and setting: under `Cc1nn(-c2nc3ccccc3s2)c(C)c1Oc1ccccc1O` stands 60%; under `Cc1ccc(S(=O)(=O)c2cc3c(=O)n4ccccc4nc3n(CC3CCCO3)c2=N)cc1C` (stereo not drawn), 55.9%.
Regarding `Cc1ccc(C)c(S(=O)(=O)C(C#N)c2nc3ccccc3nc2N2CC(C)OC(C)C2)c1` (stereo not drawn), the viability is 60.4%.
On the same count and under the same terms, the figure for `COC(=O)c1ccccc1S(=O)(=O)N(Cc1cc2cc3c(cc2[nH]c1=O)OCO3)C1CCCCC1` is 60%; for `CC(C)C(=O)Nc1ccc(C(=O)NCc2cccnc2)cc1` it is 10.8%.
Still for that read-out and setting: under `C=C(c1ccc(O)cc1)c1ccc(O)cc1` stands 45%; under `Cc1ccc2c(c1)c1c(n2CC(O)Cn2c(C)nc3ccccc32)/C(=N\O)CCC1` (stereo not drawn), 31.5%; under `C=CCn1c(COc2ccc(Cl)cc2)nnc1SCC(=O)N1CC(=O)Nc2ccccc21`, 62.7%.
Still for that read-out and setting: the figure for `CCC(Sc1nc2n[nH]c(C)c2c(=N)n1-c1cc(Cl)ccc1C)C(=O)N1CCOCC1` (stereo not drawn) is 46.3%.
Turning to `CCOC(=O)c1ccc(N2C(=O)CC(Sc3nnc(C)s3)C2=O)cc1` (stereo not drawn), the viability is 51%.
As to `N#CC1=C(N)n2c(s/c(=C\c3ccco3)c2=O)=C(C#N)C1c1ccco1` (stereo not drawn), the viability came to 47.4%.
The same measure, in the same setting: the figure for `COc1ccc(N2CCN(Cc3cc(=O)oc4cc(C)c(Cl)c(C)c34)CC2)cc1` is 74.8%.
The same measure, in the same setting: under `Cc1ccc(S(=O)(=O)N2CCOCC2)cc1C(=O)Nc1ccc(-c2cn3ccsc3n2)cc1` stands 70.7%; under `CCCCCCc1ccc(-c2ncc(N)cn2)cc1`, 56.7%; under `COc1cc(-c2noc(-c3ccccc3C(=O)NCc3ccco3)n2)cc(OC)c1OC`, 59%.
Still for that read-out and setting: the figure for `Cc1ccc2nc(NC(=O)C3CCN(S(=O)(=O)c4cccc5nsnc45)CC3)sc2c1` is 65.8%; for `CCOC(=O)c1sc(Nc2nc3c(OC)cccc3s2)nc1C` it is 59.2%; for `CC(=O)c1ccccc1Oc1nc(CN2CCOCC2)nc2scc(-c3cccs3)c12` it is 49.9%.
`CCn1c2ccccc2c2cc(NC(=O)Cc3ccc(S(=O)(=O)N4CCOCC4)s3)ccc21`: the viability was found to be 50.1%.
For the molecule `Cc1[nH]nc(N=CC2=C(O)CC(C)(C)CC2=O)c1-c1ccc(Cl)cc1`, the viability was 40.1%.
On the same count and under the same terms, the figure for `N#CC(C(=O)C1CCCCC1)c1nc2ccccc2[nH]1` (stereo not drawn) is 56.1%; for `O=C(CSc1nnc2scc(-c3ccccc3)n12)Nc1nsc(-c2ccccc2)n1` it is 61.1%.
Same read-out and setting: the figure for `CC(C)(C)n1nnnc1C(c1ccccc1)N1CCc2ccccc2C1` (stereo not drawn) is 49.3%.
Still for that read-out and setting: under `CCc1cc2c(=O)c(-c3nc4ccccc4[nH]3)coc2cc1OC(=O)N1CCOCC1` stands 57.7%; under `O=C(Nc1sc2c(c1C(=O)NCc1ccco1)CCCC2)c1ccc2c(c1)OCO2`, 61.4%; under `Cc1cccc(N2CCN(C(=O)c3ccc(NS(=O)(=O)c4c(C)noc4C)cc3)CC2)c1C`, 59.8%.

The next test can be described thus: yeast transport mutant growth inhibition pilot in 384-well plates, post-Golgi transport modulator project (AID 636). The following applies: absorbance 615 nm, about 18 h, stronger effect = higher value.
In the case of `CCOC(=O)c1nnc2cc(-c3ccc(Br)cc3)nn2c1C`, the inhibition was 4.55% (inactive).
Same read-out and setting: under `COc1cccc(C(=O)Nc2c(C(N)=O)oc3ccccc23)c1` stands -5.33% (inactive).
On to `CCn1c(CNc2ccc(OC)cc2)nnc1SCC(=O)c1ccc(OC)cc1`, for which the inhibition was -3.64% (inactive).
Consider `COc1ccc(Br)cc1C1N2CC3(C)CN1CC(C)(C2)C3=O` (stereo not drawn), for which the inhibition was -5.97% (inactive).
The same measure, in the same setting: under `CCOC(=O)c1sc(NC(=O)CSc2n[nH]c(-c3ccccc3)n2)c(C#N)c1C` stands -6.27% (inactive); under `CCOC(=O)N1CCN(CCC(=O)c2ccc(Cl)cc2)CC1`, -2.99% (inactive); under `CCOC(=O)c1c(C)oc2c1c(C(c1ccncc1)N1CCOCC1)c(O)c1ccccc12` (stereo not drawn), -0.13% (inactive).
As for `Cc1c(NC(=O)c2ccc(=O)oc2)c(=O)n(-c2ccccc2)n1C`, the inhibition is -4.8% (inactive).
Still for that read-out and setting: the figure for `CCOc1ccccc1-n1nnnc1SCC(=O)Nc1cc2oc3ccccc3c2cc1OC` is 4.16% (inactive); for `CC1=C(C(=O)OC2CCCCC2)C(c2ccc(C)o2)C2=C(CC(C)(C)CC2=O)N1` (stereo not drawn) it is 0.38% (inactive).
Same read-out and setting: under `Cc1nc2ccccc2c(=O)n1NC(=O)c1c(O)c2c(n(CC(C)C)c1=O)CCCC2` stands -1.84% (inactive).
Same read-out and setting: under `COc1ccc(C2=NOC(C(=O)Nc3cc(Br)ccc3O)C2)cc1OC` (stereo not drawn) stands -6.76% (inactive); under `Cc1ccc(NC(=O)c2oc3ccc(S(=O)(=O)N4CCOCC4)cc3c2C)cc1C`, -5.26% (inactive).
With `Cc1nn(-c2nc3ccccc3s2)c(C)c1Oc1ccccc1O`, the inhibition is -6.13% (inactive).
On the same count and under the same terms, the figure for `Cc1ccc(S(=O)(=O)c2cc3c(=O)n4ccccc4nc3n(CC3CCCO3)c2=N)cc1C` (stereo not drawn) is -4.86% (inactive).
In the case of `Cc1ccc(C)c(S(=O)(=O)C(C#N)c2nc3ccccc3nc2N2CC(C)OC(C)C2)c1` (stereo not drawn), the inhibition is 0.52% (inactive).
Same read-out and setting: the figure for `COC(=O)c1ccccc1S(=O)(=O)N(Cc1cc2cc3c(cc2[nH]c1=O)OCO3)C1CCCCC1` is 4.74% (inactive); for `CC(C)C(=O)Nc1ccc(C(=O)NCc2cccnc2)cc1` it is 4.42% (inactive).
The same measure, in the same setting: the figure for `C=C(c1ccc(O)cc1)c1ccc(O)cc1` is -5.92% (inactive); for `Cc1ccc2c(c1)c1c(n2CC(O)Cn2c(C)nc3ccccc32)/C(=N\O)CCC1` (stereo not drawn) it is -4.27% (inactive).
Same read-out and setting: under `C=CCn1c(COc2ccc(Cl)cc2)nnc1SCC(=O)N1CC(=O)Nc2ccccc21` stands -5.2% (inactive); under `CCC(Sc1nc2n[nH]c(C)c2c(=N)n1-c1cc(Cl)ccc1C)C(=O)N1CCOCC1` (stereo not drawn), 2.37% (inactive).
In the case of `CCOC(=O)c1ccc(N2C(=O)CC(Sc3nnc(C)s3)C2=O)cc1` (stereo not drawn), the inhibition was -8.4% (inactive).
Still for that read-out and setting: the figure for `N#CC1=C(N)n2c(s/c(=C\c3ccco3)c2=O)=C(C#N)C1c1ccco1` (stereo not drawn) is 0.13% (inactive); for `COc1ccc(N2CCN(Cc3cc(=O)oc4cc(C)c(Cl)c(C)c34)CC2)cc1` it is -7.33% (inactive); for `Cc1ccc(S(=O)(=O)N2CCOCC2)cc1C(=O)Nc1ccc(-c2cn3ccsc3n2)cc1` it is -2.63% (inactive).
On the same count and under the same terms, under `CCCCCCc1ccc(-c2ncc(N)cn2)cc1` stands -1.47% (inactive); under `COc1cc(-c2noc(-c3ccccc3C(=O)NCc3ccco3)n2)cc(OC)c1OC`, -5.14% (inactive); under `Cc1ccc2nc(NC(=O)C3CCN(S(=O)(=O)c4cccc5nsnc45)CC3)sc2c1`, -5.07% (inactive).
`CCOC(=O)c1sc(Nc2nc3c(OC)cccc3s2)nc1C`: the inhibition is 0.13% (inactive).
Turning to `CC(=O)c1ccccc1Oc1nc(CN2CCOCC2)nc2scc(-c3cccs3)c12`, the inhibition was -8.24% (inactive).
Same read-out and setting: under `CCn1c2ccccc2c2cc(NC(=O)Cc3ccc(S(=O)(=O)N4CCOCC4)s3)ccc21` stands -1.84% (inactive).
The same measure, in the same setting: the figure for `Cc1[nH]nc(N=CC2=C(O)CC(C)(C)CC2=O)c1-c1ccc(Cl)cc1` is 6.8% (inactive); for `N#CC(C(=O)C1CCCCC1)c1nc2ccccc2[nH]1` (stereo not drawn) it is 0.66% (inactive).
The same measure, in the same setting: the figure for `O=C(CSc1nnc2scc(-c3ccccc3)n12)Nc1nsc(-c2ccccc2)n1` is -6.53% (inactive); for `CC(C)(C)n1nnnc1C(c1ccccc1)N1CCc2ccccc2C1` (stereo not drawn) it is -7.26% (inactive).
Consider `CCc1cc2c(=O)c(-c3nc4ccccc4[nH]3)coc2cc1OC(=O)N1CCOCC1`, for which the inhibition is -5.07% (inactive).
Still for that read-out and setting: under `O=C(Nc1sc2c(c1C(=O)NCc1ccco1)CCCC2)c1ccc2c(c1)OCO2` stands 1.22% (inactive); under `Cc1cccc(N2CCN(C(=O)c3ccc(NS(=O)(=O)c4c(C)noc4C)cc3)CC2)c1C`, -3.68% (inactive).
